In the library only some 2.1% were active in any assay of this set; here they are far more common.
BaF3 tox: counter-screen for JAK2V617F inhibitors: parental Ba/F3 viability inhibitors; CellTiter-Glo ATP luminescence; inhibition, % at 5.6 µM; 220,000 compounds, 1.1% hits; AID 1486;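 active means inhibition above a per-campaign cutoff, the mean inhibition of all tested compounds plus 3 SD, cut at about 27% in these data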
Ba/F3 V617F tox: reduce viability of Ba/F3 cells dependent on JAK2V617F | Ba/F3 EpoR-JAK2V617F viability, ATP luminescence | inhibition, % at 5.6 µM | 220,000 compounds, 1.1% hits | AID 1446;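 active means inhibition above the campaign mean plus 3 SD over all tested compounds, cut at about 24% in these data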;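 further: cytokine-independent growth of Ba/F3 cells driven by EpoR plus mutant JAK2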
aSyn 5UTR inh: MLPCN primary screen, SNCA 5' untranslated region; alpha-synuclein 5'UTR reporter, inhibitor activity; inhibition, % (tested at 7.5 µM); 300,000 compounds, 0.82% hits; AID 1813; in the data active means inhibition above about 60%;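 further: H4 neuroglioblastoma cells stably carrying SNCA 5'UTR luciferase fusion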
KLF5 inhibitor: kruppel-like factor 5 inhibition; 290,000 compounds, 0.23% hits; DLD-1 KLF5 promoter-luciferase reporter, luminescence; inhibition, % at 5 µM;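 active means inhibition above a per-plate limit of that plate's mean compound inhibition plus 3 SD, cut at about 60% in these data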;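 further: higher means less KLF5 promoter-driven luciferase light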
APP transl inh: APP translation inhibition | SH-SY5Y APP 5'UTR-luciferase reporter, luminescence | inhibition, % at 2 µM | 190,000 compounds, 0.82% hits;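 active means inhibition above a set limit, derived from the sample mean plus 3 SD, cut at about 45% in these data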
IEC-6 tox: counter-screen for KLF5 inhibitors: cytotoxicity in IEC-6 cells; AID 1825; inhibition, % at 5 µM; IEC-6 cytotoxicity, luminescence viability; 290,000 compounds, 0.78% hits
IEC-6 tox confirm: IEC-6 cytotoxicity, confirmation assay; IEC-6 rat intestinal epithelial viability, luminescence; 1,900 compounds, 63% hits; AID 1907; shares compounds with IEC-6 tox; inhibition, % at 5 µM
Hits are given with their value; - = inactive; . = not tested or not shown. Unless noted, no stated cut-off is given here; in the data, active means inhibition above about 22%; inactive means the rest.

SMILES | BaF3 tox | Ba/F3 V617F tox | aSyn 5UTR inh | KLF5 inhibitor | APP transl inh | IEC-6 tox | IEC-6 tox confirm
CC1=Nc2cc(C(=O)NCC3CCCO3)ccc2Sc2ccc(Br)cc21 (configuration not stated) | - | - | - | - | . | 43 | 29
COc1ccccc1NC(=O)CN(c1ccccc1)S(=O)(=O)c1ccccc1 | . | . | - | - | . | - | .
N#Cc1c2ccc(O)cc2n2ccccc12 | - | - | - | - | - | - | .
O=C(CCl)N(c1ccccc1)c1c[nH]c2ccccc12 | 50 | 101 | - | - | - | 34 | -
CC(Nc1ncnc2ccccc12)c1ccccc1 (configuration not stated) | . | . | - | - | . | 28 | 27
CN(CC(=O)Nc1cccc(F)c1)C(=O)CCCn1c(=O)oc2ccccc21 | . | . | - | . | . | . | .
Cc1c(C(=O)Nc2ccc3c(c2)OCCO3)sc2ncnc(N3CCCCC3C)c12 (configuration not stated) | . | . | - | - | . | - | .
Cc1ccc(S(=O)(=O)c2nc(-c3ccccc3Cl)oc2N(C)C)cc1 | . | . | - | - | . | 24 | -
COc1cc(/C=C/C(=O)c2ccc3c(c2)OCCO3)cc(Br)c1OCC(=O)N(C)C | . | . | - | - | . | 24 | -
CCN(CC)c1ccc(/C=N/NC(=O)CNC(=O)C2COc3ccccc3O2)c(O)c1 (configuration not stated) | . | . | - | - | . | 51.7 | 48.3
O=C(NCCCCc1ccccc1)Nc1ccc(F)cc1 | . | . | - | - | . | - | .
COc1ccc(-c2cc(-c3ccc(C)cc3)n[nH]2)c(O)c1 | . | . | - | - | . | - | .
COc1ccc(NS(=O)(=O)c2cc(N/C(=N\S(=O)(=O)c3ccccc3)c3ccc(F)cc3)ccc2Cl)cc1 | 61 | 64 | - | - | - | 39 | -
CCOc1ccc(S(=O)(=O)Nc2cccc(C(=O)NCC3CCCO3)c2)cc1 (configuration not stated) | . | . | - | . | . | . | .
CSc1ncccc1C(=O)NC1CCN(Cc2ccccc2)CC1 | . | . | - | - | . | - | .
Cc1ccc(NC(=O)Cc2noc3ccccc23)nc1 | - | - | - | - | - | 23 | -
O=C(c1cc(Cl)ccc1F)N1CCCC(Nc2ccc3c(c2)OCCO3)C1 (configuration not stated) | . | . | - | - | . | - | .
NC1=C(Br)C(=O)c2ccccc2C1=O | - | - | 65.4 | - | . | 29.2 | -
O=C(COC(=O)c1ccc(Cl)c(S(=O)(=O)N2CCOCC2)c1)NCc1ccco1 | . | . | - | . | . | . | .
COc1ccc2nc(C)cc(Nc3ccc(C)cc3)c2c1 | . | . | - | - | . | - | .
COc1ccc(/C=N/NC(=O)c2nnn(-c3nonc3N)c2CN(C)c2ccccc2)cc1 | . | . | - | - | . | - | .
C#CCN(C(=O)c1ccc(OC)c(OC2CCN(C(C)C)CC2)c1)C1CCCCC1 | . | . | - | - | . | - | .
O=C(O)c1cc([N+](=O)[O-])c(NCCC2=CCCCC2)c([N+](=O)[O-])c1 | - | - | - | - | - | - | .
O=C(/C=C/c1ccc(Cl)cc1)N1CCN(Cc2ccccc2)CC1 | . | . | - | - | . | - | .
Cc1ccc(NC(=O)C2CCN(S(=O)(=O)c3ccc4c(c3)NC(=O)C(C)S4)CC2)cc1Cl (configuration not stated) | . | . | - | - | . | 22 | -
SMILES | BaF3 tox | Ba/F3 V617F tox | aSyn 5UTR inh | KLF5 inhibitor | APP transl inh | IEC-6 tox | IEC-6 tox confirm
CC1CCc2nc(NC(=O)Cc3cccs3)sc2C1 (configuration not stated) | - | - | - | - | - | - | .
CCOc1ccc(OCCSc2nc3ccccc3[nH]2)cc1 | - | - | - | - | - | - | .
O=C(c1cnccn1)N(Cc1ccco1)C1(C(=O)NC2CCCC2)CCCCC1 | - | - | - | - | - | - | .
O=c1c(Br)c(Br)cnn1-c1ccccc1 | 50 | 101 | . | - | 96 | 102 | 46
COc1ccc(N(C(=O)c2ccncc2)S(=O)(=O)c2ccccc2)cc1 | . | . | - | - | . | - | .
COc1cc(/C=N/NC(=O)c2csc3c2CCCC3)cc(OC)c1O | - | - | - | - | - | - | .
COC(=O)c1ccc(NS(=O)(=O)c2cc(-c3cc(C)no3)ccc2OC)cc1 | . | . | - | - | . | 63 | 40
Cc1ccc(NC(=O)c2cc(C(=O)c3cc(Cl)ccc3O)cn(-c3ccc(C)cc3)c2=O)cc1 | - | - | - | - | - | - | .
COC(=O)CS(=O)(=O)c1nnc([C@H](Cc2ccccc2)NC(=O)OC(C)(C)C)o1 | - | - | - | - | - | - | .
